The values that follow come from PubChem BioAssay AID1345085 (National Center for Advancing Translational Sciences (NCATS), 2018).

Each structure is given as a SMILES string. Records with an inconclusive call do not appear. Activity calls are given as the source filed them. Calls follow the shape of the dose curve; as a rule, active = well fitted cell-killing curve with a large enough effect; inconclusive = small, poorly fitted or top-dose-only effect, or effect the other way; inactive = no such curve, though single readings can be large or run the other way.
Potency is read from the fitted curve at half-maximal effect.

In the assay the test system is PA-1. Nature of the assay: Confirmatory qHTS for gynecologic anti-cancer compounds from libraries of approved drugs and bioactive compounds. Also: nearly all actives have a fitted effect of over 55% in size. As to conditions: gynecologic cancer cell panel viability, ATPlite luminescence, 48 h; series mostly up to 57.6 µM. In a few lines: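 Seeding 1,000 cells per well preceded overnight (16 h) attachment, after which 48 h drug treatment across 57.5 uM–0.977 nM (11 points) was applied. Remaining cellular ATP, detected by ATPlite luminescence, defined IC50.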
As for `CCCCc1nc2cc(/C=C/C(=O)NO)ccc2n1CCN(CC)CC`, the Potency was 385 nM (active).
For `COc1cc(Nc2ncc3c(n2)-c2ccc(Cl)cc2C(c2c(F)cccc2OC)=NC3)ccc1C(=O)O`, the Potency is 193 nM (active).
As for `CC1=C(/C=C/C(C)=C/C=C/C(C)=C/C(=O)Nc2ccc(O)cc2)C(C)(C)CCC1`, the figure is 4850 nM (active).
For `Nc1ccc(C(=O)Nc2cccc(-c3nc(N4CCOCC4)c4oc5ncccc5c4n3)c2)cn1`, the Potency is 12200 nM (active).
As for `Cc1ccc(C(=O)N(CCCN)C(c2oc3cc(Cl)ccc3c(=O)c2Cc2ccccc2)C(C)C)cc1` (stereo not given), the figure is 13.7 nM (active); as for `CC(Oc1ccc2[nH]nc(/C=C/c3cnn(CCO)c3)c2c1)c1c(Cl)cncc1Cl` (stereo not given), 1930 nM (active); as for `CCc1c2c(nc3ccc(O)cc13)-c1cc3c(c(=O)n1C2)COC(=O)[C@]3(O)CC`, 76.9 nM (active).
As for `CN1C2CCC1CC(OC(=O)[C@H](CO)c1ccccc1)C2` (stereo not given in full), the entry is “inactive”; as for `CCCCc1oc2ccc(NS(C)(=O)=O)cc2c1C(=O)c1ccc(OCCCN(CCCC)CCCC)cc1`, 27300 nM (active); as for `OC[C@H]1O[C@@H](n2cnc3c(=S)nc[nH]c32)[C@H](O)[C@@H]1O`, 2730 nM (active).
